Measured values as given in ChEMBL document CHEMBL3988442, “University of Dundee, Small-Polar-MMV Screening Library” (2021).
The campaign covered roughly 48,000 compounds. About 13,000 (27%) showed an effect of 50% or more. This is one part of the list.

Test system: Wolbachia pipientis
Experiment: Anti-Wolbachia Cell-Based Screen
Format: functional
Design: scale not given: in the data most compounds retested in dose-response had high values
Conditions: 5 µM

| SMILES | Percent Effect |
| --- | --- |
| COC(=O)[C@@H]1C[C@H](NC(=O)Cn2c(=O)cc(C)c3ccccc32)CN1C | 0.9939% |
| CCOc1cc([C@H]2N[C@@H](c3nc(C)cs3)Cc3ccsc32)ccc1OC | 131.4% |
| c1coc(-c2nc(CN3CCOC(Cn4cccn4)C3)cs2)c1 (stereo not given) | 16.31% |
| Cc1noc([C@]23COC[C@H]2CN(S(=O)(=O)C2CC2)C3)n1 | 7.077% |
| NC(=O)N1Cc2nccn2CC(Cn2ncccc2=O)C1 (stereo not given) | 106.3% |
| CC(C)Cc1cc(C(=O)N2CCCN(c3cccnn3)CC2)[nH]n1 | -1.538% |
| CSCc1cc(F)ccc1CNCc1cccnc1 | 101.5% |
| CCn1cc(CN2CCc3nc(N4CCOCC4)nc(O)c3CC2)cn1 | -4.464% |
| CCc1ocnc1C(=O)N1CCOCC1CC(=O)c1ccccc1 (stereo not given) | -28.11% |
| CCCn1nc2c(cc1=O)CN(CCCN1CCCC1=O)CC2 | -4.188% |
| CCNC(=O)C1CCN(c2cc(-c3ccccc3F)nc3ccnn23)C1 (stereo not given) | -1.287% |
| Nc1cc(C(=O)NCC2CCN(Cc3ccncc3F)C2)ccn1 (stereo not given) | -104.6% |
| COc1c(CNCc2nnc3n2CCCCC3)c(C(C)C)nn1C.Cl | 3.985% |
| c1cnc(-c2nc(CN3CCOC(Cn4cncn4)C3)cs2)nc1 (stereo not given) | 0% |
| CCCNC(=O)NCc1ccccc1NS(=O)(=O)c1ccccc1 | 1.164% |
| Cn1cnc(S(=O)(=O)NCCN2CCCCCC2)c1Cl | 104.3% |
| FC(F)(F)c1nc(NC2CCCCC2)c2ccccc2n1 | 111.5% |
| COC1CCCN(CCCc2cn[nH]c2)C1 (stereo not given) | -27.42% |
| O=C(Nc1nccs1)N1CCCC(N2CCNC2=O)C1 (stereo not given) | -14.98% |
| CCNc1ncc(C(=O)NC2CCSC2)cn1 (stereo not given) | 5.956% |
| CN(c1nccc(-c2cnc3sc(Cl)cn3c2=O)n1)C1CCCCC1 | 110% |
| Cc1csc(C2CCCCN2C(=O)c2cc(C(C)C)[nH]n2)n1 (stereo not given) | 109.6% |
| Cc1ccccc1CS(=O)(=O)CC(=O)NC1CCCCNC1=O (stereo not given) | 5.447% |
| CNC(=O)CN1CCC(NC(=O)Cn2cc(C)c3ccccc32)CC1 | -8.28% |
| COc1ccc(Cl)cc1NCC(=O)N(Cc1cccnc1)C1CC1 | 0.4709% |

| SMILES | Percent Effect |
| --- | --- |
| Cc1cc(C)cc(N2CCN(C(=O)CCN3C[C@@H]4CC[C@H]3C4)CC2=O)c1 | 110.5% |
| COc1ccccc1C(=O)NC(c1ccccn1)[C@H]1CC[C@H](CN)CC1 (stereo not given in full) | 100.4% |
| Cc1noc(C)c1CN1CCc2ncnc(-c3ccc(F)cc3)c2CC1.O=C(O)C(F)(F)F | 85.48% |
| O=C(COc1ccccc1F)NCCC(O)c1ccco1 (stereo not given) | -8.311% |
| CC(C)NC(=O)NCCn1nc(C(F)(F)F)n(C)c1=O | -4.799% |
| CCn1cnnc1CNC(=O)N1CCN(C(C)C)CC1 | 131.3% |
| NC(=O)CSCC(=O)NCC1CCCC1 | 107.6% |
| Cn1ccc(C(=O)N2CCCC(n3cncn3)C2)cc1=O (stereo not given) | 3.949% |
| Cc1nsc(NC(=O)NC2(CN3CCOCC3)CCCC2)n1 | -3.665% |
| O=C(Cc1ccccc1Cl)NCCN1CCC(c2cccs2)CC1 | 167.3% |
| N#Cc1ccc(N2CCC3(CC2)CC(OCc2cccnc2)CO3)cc1.O=C(O)C(F)(F)F (stereo not given) | 6.886% |
| O=C1NCCO[C@H]2CN(C(=O)CCc3ccc(Cl)cc3)CC[C@@H]12 | 1.273% |
| Cc1occc1C(=O)N1CCc2c(CNc3ncccn3)cncc2C1.Cl | -10.41% |
| CCC(Nc1nnnn1-c1ccccc1)C(=O)NC1CCSCC1 (stereo not given) | 2.585% |
| CN(C)CCN1CC(C(=O)N2CCC(c3cc(=O)[nH]cn3)CC2)CC1=O (stereo not given) | 11.42% |
| Cc1nc(C(=O)N2CCN(S(C)(=O)=O)[C@@H]3CS(=O)(=O)C[C@@H]32)cs1 | -1.846% |
| c1csc(CCC2CCCCN2Cc2noc(C3CC3)n2)c1 (stereo not given) | 94.56% |
| O=C(NCC(O)c1ccc(F)c(F)c1)c1cccnc1OCC(F)(F)F (stereo not given) | 8.161% |
| COc1ccc(C(=O)NCc2cc(N3CCOCC3)ncn2)o1 | -2.324% |
| O=C(c1ccc[nH]1)N1CCN(CC2CCOc3ccccc3C2)CC1 (stereo not given) | -0.508% |
| CC(C)(C)C(O)CN1CCN(C(=O)COCC2CC2)CC1 (stereo not given) | -3.893% |
| Fc1cccc(CN2CCC(c3n[nH]c4ncccc34)CC2)c1F | -6.364% |
| CN1CC[C@]2(CN(CC3CC3)C[C@H]2c2ccccc2)C1=O | 103.2% |
| Cc1nc2c(C(=O)O)cccc2n1-c1ccc(C(=O)N2CCCC2)o1 | -15.07% |
| COC(=O)c1ccc(S(=O)(=O)NCC(O)c2sccc2C)cc1 (stereo not given) | 1.544% |

| SMILES | Percent Effect |
| --- | --- |
| COc1ccc(-c2c(C)nn3c(=N)c(C#N)n[nH]c23)cc1 | 88.05% |
| Cc1ccc(CNC2CC3(CCN(CCO)CC3)c3ccccc32)s1.O=C(O)C(F)(F)F.O=C(O)C(F)(F)F (stereo not given) | 107.2% |
| O=C(C1CCC1)N1CCC(C(=O)N2CCC(c3ccc(F)cc3)C2)CC1 (stereo not given) | 15.47% |
| CCc1ncc2c(n1)CN(C(=O)CNC(=O)c1ccccc1)C2 | 27.82% |
| OCC(O)CN(CCN1CCOCC1)Cc1ccco1 (stereo not given) | 99.07% |
| Cc1nc(CN2CCCC(NCc3ccc4ccccc4c3)C2)no1 (stereo not given) | 117% |
| Cc1c(NC(C)C(C)C)cccc1C(=O)NCc1cnn(C)c1 (stereo not given) | 6.886% |
| Cn1ccnc1COc1ccc(NC(=O)C2CCCO2)cc1 (stereo not given) | -13.75% |
| O=C(O)C(F)(F)F.O=C(O)C(F)(F)F.O=C(c1ccco1)N1CC[C@@H](N2CCOCC2)[C@@H]1Cc1ccncc1 | 0.4302% |
| CC(C)COC(=O)N1[C@@H](c2ccco2)[C@@H](CO)C[C@]12CCCCNC2=O | 102% |
| Cc1nc(CN2CCN(c3cncc(Cl)n3)CC2)no1 | 85.67% |
| CC(c1ccncn1)N(C)S(=O)(=O)NCc1ccccc1 (stereo not given) | 110.9% |
| Cc1ccsc1[C@@H]1CCN(C(=O)c2cc3ccccc3[nH]2)C[C@H]1O | -6.106% |
| CCc1cnc(N)nc1NCc1ccc(OC)c(OC)c1 | -14.4% |
| CN(C)c1ccc2c(c1)CN(C(=O)c1ccnnc1)C2c1cnco1 (stereo not given) | -12.4% |
| CCOCc1cccc(NC(=O)C2COCCO2)c1 (stereo not given) | 8.112% |
| COCCCN1C(=O)CC[C@H]2CN(c3nc4ccccc4s3)CC[C@H]21 | -8.201% |
| O=C1CO[C@H]2CN(S(=O)(=O)c3ccccc3)C[C@H]2N1c1ccccc1 | -3.468% |
| Cc1ccc(C(=O)N2CCc3ccc(=O)n(CCN(C)C)c3CC2)o1.O=C(O)C(F)(F)F | 107.1% |
| O=C(Nc1ccc2occc2c1)N1CCCC(O)(CO)CC1 (stereo not given) | -15.39% |
| COC(=O)C(C)NCc1ccc2[nH]c(C)c(C)c2c1 (stereo not given) | -1.475% |
| CN1CCN(C(=O)c2cccc(OCc3cscn3)c2)CC1 | -0.311% |
| CCCN1CCC(N2CCN(c3cccc(C)n3)CC2)CC1 | 3.962% |
| CCNC(=O)[C@@H]1C[C@@H](N)CN1Cc1ccc(-c2ccccc2C#N)o1 | -0.5053% |
| Cc1cccnc1[C@]1(O)CC[C@H]2CN(Cc3cccc(Cl)c3Cl)C[C@H]21.O=C(O)CC(O)(CC(=O)O)C(=O)O | 135.1% |

| SMILES | Percent Effect |
| --- | --- |
| O=S(=O)(NCc1ccccc1Cn1cncn1)N1CCCCCC1 | 113.8% |
| COc1ccc(NC(=O)CCC2CCCN(S(=O)(=O)C3CC3)C2)cc1Cl (stereo not given) | 5.788% |
| Cc1cccc(CNC[C@H]2Cn3ccnc3CO2)n1 | -11.54% |
| COc1ncccc1C(=O)N1CCn2c(COCC3CC3)cnc2C1C (stereo not given) | -2.491% |
| Cc1ccc(C2CCCCCN2CCCS(C)(=O)=O)o1 (stereo not given) | -22.51% |
| Cc1cccc(NC(=O)c2cccc(OCc3nnnn3C)c2)n1 | 73.29% |
| c1ccc(Cc2noc(CN3CCCC3C3CCCCC3)n2)cc1 (stereo not given) | 35.45% |
| CC(=O)c1ccccc1NC(=O)CCN1CCSCC1 | -1.71% |
| CC(OCC1CC1)C(=O)N1CCCN(c2ncccc2C#N)CC1 (stereo not given) | 0.6677% |
| COc1ccccc1C(=O)N1CCN(C(=O)CCn2ccnc2)CC1 | 1.871% |
| COCCN(CCOC)C(=O)c1ccoc1C | -2.566% |
| CN1CC(Oc2ccc(Cl)cc2)=NC(SCC(=O)c2ccccc2)=N1 | 11.49% |
| Cc1cnn(CC2CCCN2Cc2nnsc2Cl)c1 (stereo not given) | -1.868% |
| CN(C)[C@@H]1CCN(S(C)(=O)=O)[C@H]1Cc1ccccc1 | 99.96% |
| CC(C)(C)c1cn2nc(N3CCCC3Cn3cncn3)sc2n1 (stereo not given) | -4.327% |
| CC(NCc1cnc(C2CCC2)s1)c1ccccc1-n1cccn1 (stereo not given) | -10.15% |
| CC(C(=O)Nc1ccc(N2CCOCC2)nc1)n1cncn1 (stereo not given) | 104.2% |
| NC(=O)CCC1CCCN(c2ncnc3c2Cc2ccccc2OC3)C1 (stereo not given) | -12.56% |
| c1csc(-c2nc(CN3CCOC(Cn4cncn4)C3)cs2)c1 (stereo not given) | -0.6055% |
| Cc1nc(C2CCCN2C(=O)CNS(C)(=O)=O)no1 (stereo not given) | -1.869% |
| COCc1nc2cc3c(cc2c(=O)o1)OCCCO3 | -7.292% |
| COCc1nc(N(C)C)ncc1C(=O)NC(C)C | 11.32% |
| CC(C)C(=O)NCc1ccc(N(C)C)cc1 | 131.8% |
| Cn1cnc2c1C(COCc1ccccc1)N(Cc1cccnc1)CC2.O=C(O)C(F)(F)F.O=C(O)C(F)(F)F.O=C(O)C(F)(F)F (stereo not given) | 3.52% |
| COCCN1C(=O)CC[C@]12CC[C@@H](NC(=O)c1cc(C)on1)CC2 | -11.81% |
